Compounds with a hit are over-represented: about 1.2% of the library has one in this group of screens.
HTT aggregate: mutant huntingtin aggregation inhibition; 220,000 tested, 1.1% active; Potency, µM (series often up to 46.1 µM), for inactives: top-dose activity change, negative = inhibition, hits mostly inhibitors; AID 1688; PC12 HttQ103-GFP aggregates, Acumen cytometry, 40 h; also: potency is read from the fitted curve at half-maximal effect; % is scaled to controls: 0 for no effect and ±100 for the full control effect; nearly all actives have a fitted effect of over 60% in size
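PC12 cells with ecdysone-inducible HTT exon1 Q103-GFP, induced by 100 nM tebufenozide, given compounds in a concentration series. GFP aggregates (1–25 um, 6 SD above background) counted in lysates by laser-scanning cytometry, 488 nm excitation.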
GLA inh pH 4.5: blocks human alpha-galactosidase A at pH 4.5. purified enzyme, 4-MU-alpha-Gal fluorescence, pH 4.5. activity change, negative = inhibition, % at 105 µM. 230,000 tested, under 10 active. P06280;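 also: 0% = full activity with enzyme and -100% = basal without enzyme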
Target sequence (P06280 whole entry, looked up): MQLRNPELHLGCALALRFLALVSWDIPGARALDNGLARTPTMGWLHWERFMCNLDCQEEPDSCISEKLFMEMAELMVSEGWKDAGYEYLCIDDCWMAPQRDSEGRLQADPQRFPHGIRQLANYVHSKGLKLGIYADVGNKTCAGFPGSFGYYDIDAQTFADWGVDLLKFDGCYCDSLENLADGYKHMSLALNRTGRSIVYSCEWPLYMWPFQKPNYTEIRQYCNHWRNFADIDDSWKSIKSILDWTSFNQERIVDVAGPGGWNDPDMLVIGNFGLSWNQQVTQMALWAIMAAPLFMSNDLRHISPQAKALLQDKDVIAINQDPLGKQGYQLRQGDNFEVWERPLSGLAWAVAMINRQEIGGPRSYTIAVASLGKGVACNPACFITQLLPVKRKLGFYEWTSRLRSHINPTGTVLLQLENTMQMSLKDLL
GLA spleen mod: inhibitors or activators of human alpha-galactosidase in spleen homogenate. P06280. human spleen homogenate, 4MU-alpha-Gal fluorescence, 40 min. Potency, µM (doses to about 80 µM), for inactives: at the top dose activity change, negative = inhibition, actives largely listed as inhibitors. 240,000 tested, 0.008% active. AID 2107;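 also: potency is read from the fitted curve at half-maximal effect; 0% = enzyme with vehicle and -100% = no enzyme basal signal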
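Human spleen homogenate (1 ug) as enzyme source, 4-methylumbelliferyl-alpha-D-galactopyranoside 1 mM final, citrate/phosphate pH 5.0 with 0.01% Tween-20. Compounds 40 min at 37C, NaOH/glycine stop; fluorescence Ex 365/Em 440, Hill-fit AC50.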
HTT cytoprotect: cytoprotection in Huntington HTT-Q103 PC12 cell model; PC12 HTT-Q103 induced, cytoprotection, ATP luminescence, 40 h; Potency, µM (top dose mostly 56.4 µM), for inactives: cytoprotection (ATP increase), hits mostly activators; 230,000 tested, 0.14% active; also: potency is read from the fitted curve at half-maximal effect; % of control where 0% means no effect; nearly all actives have a fitted effect of over 45% in size
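Quantitative HTS on tebufenozide-induced (100 nM) PC12 cells expressing HTTQ103 exon 1–GFP; compounds tested as a concentration series; survival measured via cellular ATP.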
Starred values were filed as active, the others as inactive; u = inconclusive; x = not tested or not shown; [ ] = remark or other dose. Calls follow the shape of the dose curve; as a rule, active = well fitted curve in the direction sought with a large enough effect; inconclusive = small, poorly fitted or top-dose-only effect, or another doubt; inactive = no such curve, though single readings can be large; an effect the other way counts as inactive or inconclusive.

SMILES | HTT aggregate | GLA inh pH 4.5 | GLA spleen mod | HTT cytoprotect
COC(=O)CCN(Cc1ccco1)S(=O)(=O)c1ccc(F)cc1Br | x | x | -3% | x
CS(=O)(=O)CCCCN=C=S | x | 0 | 0% | x
O=C(Nc1cccc(S(=O)(=O)N2CCCCCC2)c1)c1cc(=O)c2ccccc2o1 | 20µM* | -23 | -10% | -39%
CCOC(=O)N=Nc1c2ccccc2c2nc3no[nH]c3nc12 | 1.3µM* | -2 | -4% | -183%
O=S(=O)(Nc1nc2c(s1)CCCC2)c1ccc2ccccc2c1 | 11µM* | 0 | -5% | 14%
COc1ccc(C(=O)/C(Br)=C/C(=O)O)cc1 | 18% | x | x | u
COc1cc(CNc2ncnc3ccc(-c4c(C)noc4C)cc23)cc(OC)c1OC | x | x | 6% | x
O=c1[nH]cnc2sc3c(c12)CCCCC3 | -32% | -1 | 3% | 2%
Cc1ccn2c(-c3csc(NCc4ccccc4)n3)c(C)nc2c1 | 11µM* | -8 | -1% | 26%[1.9 µM]
N#CC(C#N)=C1C=C2C=C(N3CCCCCC3)CCC2CC1 (configuration not stated) | 0.71µM* | -6 | -4% | -1%[10 µM]
Cc1nc2ccccn2c1-c1csc(NCc2ccco2)n1 | 5.6µM* | 4 | -11% | 16%
O=C(Nc1ccc(Cl)cc1)N1CCC(c2nc(-c3ccccc3Cl)no2)CC1 | 11µM* | -6 | 0% | -25%
N#CC1=C(N)Oc2cc(O)c(C=Nc3ccccc3)cc2C1c1ccccc1 (configuration not stated) | 1.6µM* | 7 | 0% | 7%[1.9 µM]
O=c1c(O)c(-c2cccs2)oc2ccccc12 | 11µM* | -11 | 5% | 17%[10 µM]
Cc1nc2ccccc2cc1OCc1ccc(Cl)cc1 | 7.9µM* | -14 | -5% | x
Cc1nn(-c2ccccc2)c(Cl)c1CN(C(=O)CCl)c1ccc(Cl)cc1 | 25µM* | -1 | 5% | -3%[10 µM]
c1ccc(-n2cnc3ccccc32)cc1 | u | -18[21.1 µM] | 2% | -22%
Cc1nc2ccccc2n1CSc1ccccc1 | 7% | 0 | 7% | 4%[10 µM]
COc1cccc(CNc2ncnc3cc(OC)c(OC)cc23)c1 | u | -3 | 0% | 20%[10 µM]
COc1ccc2c(c1)OC(C)(C)C(c1ccccc1)C2c1ccc(OCCN2CCCC2)cc1 (configuration not stated) | u | x | x | -99%
O=S(=O)(Nc1cccnc1)c1ccc(C2CCCCC2)cc1 | 2.8µM* | 0 | -1% | 7%[10 µM]
CCC(=O)NC1Cc2ccccc2C(c2ccccc2)C1 (configuration not stated) | x | x | 17% | -43%
C=CCN1C(C(=O)c2ccccc2)=C(OC(=O)COc2ccccc2)c2ccccc2S1(=O)=O | 13µM* | -13 | -4% | 18%[10 µM]
COC(=O)c1ccc(CSc2cc(C)c3cccc(C)c3n2)o1 | -5% | 15 | 35µM* | 9%[10 µM]
O=C(CN1CCCCCC1)NCC1CCCO1 (configuration not stated) | 17%[9.22 µM] | -21 | 11% | 2.2µM*
SMILES | HTT aggregate | GLA inh pH 4.5 | GLA spleen mod | HTT cytoprotect
CCN1CCCC1Cn1c(-c2ccccc2)nc2c(NC3CCCCC3)nc(C)nc21 (configuration not stated) | x | -12 | 2% | -31%
COc1ccccc1NC(=O)CSc1c2c(nc3ccccc13)CCC2 | 35µM* | 2 | 1% | -5%[10 µM]
Cc1cc(C(=O)Nn2c(-c3ccc(Br)cc3)nc3ccccc3c2=O)ccc1[N+](=O)[O-] | 35µM* | 3 | -5% | 8%[10 µM]
CC(=O)OCC1OC(Oc2cc(OC(C)=O)c3c(=O)cc(-c4ccc(OC(C)=O)c(OC(C)=O)c4)oc3c2)C(OC(C)=O)C(OC(C)=O)C1OC(C)=O (configuration not stated) | x | -24 | 8% | 13%[1.9 µM]
OCCOCCOCCO | -7% | x | x | u
O=c1c(O)c(-c2cccs2)oc2ccc(Cl)cc12 | 14µM* | 5 | -3% | 23%
CCCCCCCCCCCCCCCCOCCOCCOCCOCCOCCOCCOCCOCCOCCOCCOCCOCCOCCOCCOCCOCCOCCOCCOCCOCCO | u | x | x | -98%
COc1ccc2cc3c(N)nn(C(=O)c4ccc(F)cc4)c3nc2c1 | 2.8µM* | 4 | 9% | -10%[10 µM]
N[C@@H](Cc1cc(CP(=O)(O)O)cc(-c2ccccc2Cl)c1)C(=O)O | x | 4 | -1% | 32µM*
c1ccc(-c2csc3nnc(SCc4ccc5c(c4)OCO5)n23)cc1 | 10µM* | 2 | 6% | -2%[10 µM]
Cc1cc(C)n(-c2nnc(N3CCN(c4ccc(F)cc4)CC3)nn2)n1 | 11µM* | -5 | -5% | -130%
CCCCN=c1scc(-c2ccc3c(c2)NC(=O)CO3)n1N=C1CCCC1 | u | -3 | 17% | 15%
c1ccc(C2Oc3ccccc3C3CC(c4cccs4)=NN32)cc1 (configuration not stated) | -1% | -1 | -7% | 17%[10 µM]
O=C(N/N=C/c1ccc(F)cc1)c1c(O)c2ccccc2[nH]c1=O | 3.5µM* | -1 | 1% | -51%[10 µM]
C=CCCCCCCCCC(=O)OC | 10% | x | x | 11%
CC[C@H](C)[C@H](NC(=O)[C@H](C)NC(=O)[C@H](CC(=O)O)NC(=O)[C@H](CO)NC(=O)[C@@H](N)Cc1cnc[nH]1)C(=O)N[C@@H](Cc1ccccc1)C(=O)N[C@H](C(=O)N[C@@H](CCC(N)=O)C(=O)N[C@@H](CCC(N)=O)C(=O)N[C@@H](Cc1ccc(O)cc1)C(=O)N[C@@H](CO)C(=O)N[C@@H](CCCCN)C(=O)N[C@@H](CC(C)C)C(=O)N[C@@H](CC(C)C)C(=O)N[C@@H](C)C(=O)N[C@@H](CCCCN)C(=O)N[C@@H](CC(C)C)C(=O)N[C@@H](C)C(=O)N[C@@H](CC(C)C)C(=O)N[C@@H](CCC(N)=O)C(=O)N[C@@H](CCCCN)C(=O)N[C@@H](Cc1ccc(O)cc1)C(=O)N[C@@H](CC(C)C)C(=O)N[C@@H](C)C(=O)N[C@@H](CO)C(=O)N[C@H](C(=O)N[C@@H](CC(C)C)C(=O)NCC(=O)N[C@@H](CO)C(=O)N[C@@H](CCCNC(=N)N)C(=O)N[C@H](C(=O)N[C@@H](CO)C(=O)N1CCC[C@H]1C(=O)N1CCC[C@H]1C(=O)N1CCC[C@H]1C(N)=O)[C@@H](C)O)[C@@H](C)CC)[C@@H](C)O | x | x | 2% | x
CCCCC(C)/C=C(C)/C=C(\C)C(=O)NC1=CC(O)(/C=C/C=C/C=C/C(=O)NC2=C(O)CCC2=O)C2OC2C1=O (configuration not stated) | x | x | -11% | x
COc1ccc2cc3c(N)nn(C(=O)c4ccccc4Cl)c3nc2c1 | 0.35µM* | -5 | 5% | 0%[10 µM]
CCCCN(CCCC)S(=O)(=O)c1ccc(C(=O)Nc2nnc(COC)o2)cc1 | 11µM* | 8 | 1% | -81%
C=CCn1c(=O)c2c(nc(-c3ccccc3)n2C)n(C)c1=O | x | x | -13% | -6%
C=C(C)C1CCC(C)C(OC(C)=O)C1 (configuration not stated) | x | x | 3% | x
C/C(=N\NC(=O)c1cc(-c2cccs2)nc2ccccc12)c1ccccn1 | 0.89µM* | 5 | -1% | -131%
CCOc1ccc(C(C)NC(=S)NC2CCCCC2)cc1 (configuration not stated) | 0.56µM* | -6 | 6% | 9%[10 µM]
COc1ccc(C(=O)c2ccc(N3CCN(C(=O)c4ccc(F)cc4)CC3)c(F)c2)cc1Br | 13µM* | -3 | 3% | -49%
C=C1CCN(C(CC(C)C)C(=O)Nc2ccc(OC)cc2)S(=O)(=O)c2ccccc21 (configuration not stated) | x | x | 5% | x
O=C(NNC(=S)NC(=O)C12CC3CC(CC(C3)C1)C2)c1ccncc1 | 3.2µM* | 1 | 1% | 3%[10 µM]
Cc1cc(O)c(C=O)c2c1C(=O)Oc1c(COC(=O)/C=C/C(=O)O)c(O)c(C(=O)O)c(C)c1O2 | x | -2 | 7% | x

High-throughput results (PubChem BioAssay)
